Several values for one entry are separate records, joined by “and”; a condition that tells them apart may be missing. Equal values may be shown once. The whole screen tested about 5,500 compounds, of which about 2,000 (36%) were called active. Another 18% or so got no clear call; they are omitted. Rule as the data show it: active = normalized growth mostly below about 0.91 (no sharp cut-off); inconclusive = no clear call, values can overlap the other calls; inactive = mostly above about 0.92. This is one part of the list.
Assay: chemical genetic growth profiling, strain panel (AID 1159580);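 also: tested at 20 µM; growth read once vehicle control cultures reached saturation at 30 °C; 1 = growth at the plate median or of vehicle wells; lower values mean less growth of the strain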
Settings: S. cerevisiae deletion strains, growth OD

Measured: normalized growth

CCOc1nc2cccc(C(=O)OC(C)OC(=O)OC3CCCCC3)c2n1Cc1ccc(-c2ccccc2-c2nn[nH]n2)cc1 (configuration not stated)
active: locus YDR137W, strain rgp1, hits give low values 0.824
inactive: locus YAL013W, strain DEP1, hits give low values 1 | locus YAL021C, strain ccr4, hits give low values 1 | locus YAL026C, strain drs2, hits give low values 1.03 | locus YAL030W, strain snc1, hits give low values 1.02 | locus YBL061C, strain skt5, hits give low values 1.01 | locus YBR009C, strain hhf1, hits give low values 0.998 | locus YBR021W, strain FUR4, hits give low values 1.03 | locus YBR023C, strain chs3, hits give low values 1.03 | locus YBR171W, strain sec66, hits give low values 1.05 | locus YBR229C, strain ROT2, hits give low values 0.996 | locus YBR231C, strain swc5, hits give low values 1.01 | locus YBR279W, strain paf1, hits give low values 1.02 | locus YCL011C, strain gbp2, hits give low values 1.02 | locus YCL016C, strain dcc1, hits give low values 1.01 | locus YCL029C, strain bik1, hits give low values 1.01 | locus YCL061C, strain MRC1, hits give low values 1.02 | locus YCL069W, strain vba3, hits give low values 1.05 | locus YCR088W, strain abp1, hits give low values 1.03 | locus YDL005C, strain med2, hits give low values 1.03 | locus YDL035C, strain GPR1, hits give low values 0.977 | locus YDL040C, strain nat1, hits give low values 1.02 | locus YDL074C, strain BRE1, hits give low values 0.96 | locus YDL101C, strain DUN1, hits give low values 0.998 | locus YDL134C, strain PPH21, hits give low values 1.01 | locus YDL185W, strain tfp1, hits give low values 0.999 | locus YDL192W, strain arf1, hits give low values 1 | locus YDR001C, strain nth1, hits give low values 1.03 | locus YDR069C, strain doa4, hits give low values 1.04 | locus YDR101C, strain arx1, hits give low values 1 | locus YDR150W, strain NUM1, hits give low values 1.01 | locus YDR159W, strain sac3, hits give low values 1 | locus YDR162C, strain NBP2, hits give low values 0.983 | locus YDR195W, strain ref2 0.994 | locus YDR297W, strain sur2, hits give low values 0.994 | locus YDR318W, strain mcm21, hits give low values 0.995 | locus YDR334W, strain swr1, hits give low values 1.03 | locus YDR335W, strain msn5, hits give low values 1.03 | locus YDR388W, hits give low values 1 | locus YDR392W, strain spt3, hits give low values 0.996 | locus YDR502C, strain sam2, hits give low values 0.997 | locus YEL003W, strain gim4, hits give low values 1.03 | locus YEL037C, strain rad23, hits give low values 1.02 | locus YEL061C, strain CIN8 (second series), hits give low values 1.02 | locus YEL061C, strain CIN8, hits give low values 1 | locus YER015W, strain faa2, hits give low values 1.02 | locus YER016W, strain bim1, hits give low values 1.02 | locus YER110C, hits give low values 0.997 | locus YER111C, strain swi4, hits give low values 1.04 | locus YER155C, strain BEM2 (second series), hits give low values 1.07 | locus YER155C, strain BEM2, hits give low values 1.01 | locus YER167W, strain BCK2, hits give low values 0.986 | locus YFR010W, strain ubp6, hits give low values 1.04 | locus YGL078C, strain dbp3, hits give low values 1.01 | locus YGL086W, strain mad1, hits give low values 0.997 | locus YGL167C, strain pmr1, hits give low values 1.03 | locus YGL173C, strain kem1, hits give low values 1.03 | locus YGL227W, strain vid30, hits give low values 1.02 | locus YGL240W, strain doc1, hits give low values 1.02 | locus YGL248W, strain PDE1, hits give low values 1.01 | locus YGL253W, strain hxk2, hits give low values 1.04 | locus YGR078C, strain PAC10, hits give low values 0.988 | locus YGR135W, strain pre9, hits give low values 1 | locus YGR229C, strain SMI1, hits give low values 0.851 | locus YGR252W, strain gcn5, hits give low values 0.972 | locus YHR013C, strain ard1, hits give low values 1.03 | locus YHR027C, strain rpn1, hits give low values 1.01 | locus YHR030C, strain SLT2, hits give low values 0.996 and 0.96 | locus YHR079C, strain IRE1 (second series), hits give low values 0.996 | locus YHR079C, strain IRE1, hits give low values 0.957 | locus YHR094C, strain hxt1, hits give low values 0.995 | locus YHR129C, strain ARP1, hits give low values 1.01 | locus YHR142W, strain chs7, hits give low values 1.04 | locus YHR200W, strain rpn10, hits give low values 0.998 | locus YIL066C, strain RNR3, hits give low values 1.01 | locus YIL073C, strain SPO22, hits give low values 1.07 | locus YIL125W, strain kgd1, hits give low values 0.989 | locus YIR030C, strain dcg1, hits give low values 0.996 | locus YJL092W, strain hpr5, hits give low values 1.03 | locus YJL095W, strain BCK1 (second series), hits give low values 1.01 | locus YJL095W, strain BCK1, hits give low values 0.8 and 1.01 | locus YJL115W, strain asf1, hits give low values 1.04 | locus YJL129C, strain trk1, hits give low values 1.04 | locus YJL134W, strain LCB3, hits give low values 1.01 | locus YJL154C, strain vps35, hits give low values 1.03 | locus YJL164C, strain tpk1, hits give low values 1.01 | locus YJL166W, strain qcr8, hits give low values 1.01 | locus YJL168C, strain set2, hits give low values 0.994 | locus YJL187C, strain SWE1 (second series), hits give low values 0.997 | locus YJL187C, strain SWE1, hits give low values 1.01 | locus YJR043C, strain POL32, hits give low values 0.996 | locus YJR066W, strain TOR1, hits give low values 0.93
